HEK293 tox = kills HEK 293 cells; HEK 293 viability, ATP luminescence (CellTiter-Glo), 48-72 h; Potency, µM (doses to about 115 µM), actives largely listed as inhibitors; 94,000 tested, 6.6% active; further: nearly all actives have a fitted effect of over 60% in size
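HEK 293 seeded at 250 cells/well receive compound via pintool. After 48 or 72 hr at 37 degree Celsius, 5% CO2 and 95% humidity, CellTiter-Glo is dispensed and luminescence read following 10 min at room temperature.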
GPT2 inh = GPT2 alanine aminotransferase inhibition; Potency, µM (doses to about 57.7 µM), most hits filed as inhibitors; 100,000 tested, 0.25% active; Recombinant GPT2, coupled pyruvate oxidase/HRP Amplex Red fluorescence; Q8TD30; further: nearly all actives have a fitted effect of over 60% in size
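Recombinant GPT2 (10ng/uL) with 250uM a-KG and 2mM L-alanine, 30 min at room temperature, in HEPES pH 7.5 buffer. Pyruvate detected by pyruvate oxidase/HRP/Amplex Red fluorescence after 30 min in the dark; AOA (50uM) as positive control.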
FLuc inh = Photinus pyralis luciferase inhibition; P08659; purified P. pyralis luciferase, luminescence, biochemical; Potency, µM (titrated, usually from 115 µM), hits mostly inhibitors; 76,000 tested, 2.5% active; further: nearly all actives have a fitted effect of over 65% in size
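Luminescence read by CCD imaging after purified firefly luciferase (10nM final) was added to substrate buffer holding 10uM D-luciferin and 10uM ATP, pH 7.5, pre-dosed with compound.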
NPR1 antag = antagonists of human natriuretic peptide receptor Npr1; P16066; HEK293 hNpr1 GloSensor cGMP, ANP-stimulated luminescence; Potency, µM (titrated, usually from 46.3 µM), most hits filed as inhibitors; 76,000 tested, 1.6% active; AID 1347048; calls by dose curve; further: nearly all actives have a fitted effect of over 60% in size
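HEK293 cells stably expressing human Npr1 and cGMP GloSensor pGS-40F, loaded 2 h with 2% GloSensor reagent, given compound 30 min at room temperature. Luminescence read before and 20 min after 0.1 nM hNppA.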
NIH3T3 tox = kills NIH 3T3 cells. NIH 3T3 viability, CellTiter-Glo ATP luminescence, 48-72 h. Potency, µM (top dose mostly 96.7 µM), usual class: inhibitors. 94,000 tested, 4.3% active; further: nearly all actives have a fitted effect of over 55% in size
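Cells were seeded at 400 per well, treated with pin-transferred compound, and kept 48 or 72 hr at 37 °C before CellTiter-Glo addition and luminescence imaging of cellular ATP.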
Npr1 antag conf = confirmation of human Npr1 natriuretic peptide receptor antagonists; shares compounds with NPR1 antag; HEK293 hNpr1 cGMP GloSensor luminescence, ANP-stimulated; Potency, µM (doses to about 57.6 µM), most hits filed as inhibitors; 1,400 tested, 76% active; AID 1347044; calls by dose curve; further: nearly all actives have a fitted effect of over 70% in size
NPR2 antag = hNpr2 antagonism, selectivity versus Npr1; shares compounds with NPR1 antag; HEK293 hNpr2 GloSensor cGMP luminescence, CNP-stimulated; Potency, µM (doses to about 57.6 µM), hits mostly inhibitors; 1,400 tested, 67% active; calls by dose curve; further: nearly all actives have a fitted effect of over 70% in size
FLuc counter = FLuc enzyme inhibition, Npr1 counter-screen; shares compounds with NPR1 antag; purified FLuc enzyme, luminescence, Km substrate; Potency, µM (titrated, usually from 57.6 µM), actives largely listed as inhibitors; 1,400 tested, 0.7% active; AID 1347047; further: series mostly up to about 58 µM
GloSensor ctrl = reduces cGMP signal in GloSensor control cells. shares compounds with NPR1 antag. HEK293 GloSensor cGMP, SNP-stimulated, luminescence. Potency, µM (series often up to 57.6 µM), most hits filed as inhibitors. 1,400 tested, 69% active; calls by dose curve; further: nearly all actives have a fitted effect of over 70% in size
GPT2 conf = confirmation of human GPT2 inhibitors. shares compounds with GPT2 inh. GPT2 enzyme, coupled Amplex Red pyruvate fluorescence. Potency, µM, usual class: inhibitors. 95 tested, 90% active. AID 1671187
Numbers stand for hits. In the library only some 10% were active in any assay of this set; here they are far more common. Unless noted, the call rests on the fitted dose curve; in most records, active means well fitted curve in the direction sought with a large enough effect; inconclusive means small, poorly fitted or top-dose-only effect, or another doubt; inactive means no such curve, though single readings can be large; an effect the other way counts as inactive or inconclusive.

For Oc1ccc2[nH]cc(CCCCN3CC=C(c4ccccc4)CC3)c2c1 the results were GPT2 inh 3.5µM and GPT2 conf 7.7.
Screening O=S(=O)(NC[C@H]1C[C@@H]2CCN1C[C@@H]2CN1CCOCC1)c1cccs1 returned HEK293 tox inactive, GPT2 inh inactive, FLuc inh inactive, NPR1 antag inactive and NIH3T3 tox inactive.
O=S1(=O)C[C@@H]2NCCN(c3ccnc(N4CCCNCC4)n3)[C@@H]2C1 was read as HEK293 tox inactive, GPT2 inh inactive, FLuc inh inactive, NPR1 antag inactive and NIH3T3 tox inactive.
For COc1cc2c(cc1Oc1ccccc1)NC(=O)C21CCN(Cc2cccc(O)c2)CC1 the results were HEK293 tox inconclusive, GPT2 inh inactive, FLuc inh inactive, NPR1 antag inconclusive, NIH3T3 tox 22µM, Npr1 antag conf 40µM, NPR2 antag inconclusive, FLuc counter inactive and GloSensor ctrl 31µM.
For CCOC(=O)[C@H]1CN(C(=O)c2ccc(F)cc2)[C@]2(C)C(=O)Nc3ccccc3[C@H]12 the results were HEK293 tox inconclusive, GPT2 inh inactive and NIH3T3 tox inconclusive.
